The whole screen tested about 5,500 compounds, of which about 2,000 (36%) were called active. Roughly 18% stayed inconclusive and do not appear here. Rule as the data show it: active = normalized growth mostly below about 0.91 (no sharp cut-off); inconclusive = no clear call, values can overlap the other calls; inactive = mostly above about 0.92. The list shows a part of the results.
Assay: chemical genetic growth profiling, strain panel (AID 1159580);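 also: tested at 20 µM; growth read once vehicle control cultures reached saturation at 30 °C; 1 = growth at the plate median or of vehicle wells; lower values mean less growth of the strain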
Conditions: growth OD

Measured: normalized growth

Cn1nnnc1SCC1=C(C(=O)O)N2C(=O)C(NC(=O)C(OC=O)c3ccccc3)C2SC1 (stereo unspecified)
inactive: S. cerevisiae deletion strains, locus YJR075W, strain HOC1, hits give low values 1.01 | S. cerevisiae deletion strains, locus YKL009W, strain mrt4, hits give low values 1.02 | S. cerevisiae deletion strains, locus YKL068W, hits give low values 1.01 | S. cerevisiae deletion strains, locus YKL085W, strain MDH1 (second series), hits give low values 1 | S. cerevisiae deletion strains, locus YKL085W, strain MDH1, hits give low values 1 | S. cerevisiae deletion strains, locus YKL160W, strain elf1, hits give low values 1.01 | S. cerevisiae deletion strains, locus YKL190W, strain CNB1, hits give low values 1 | S. cerevisiae deletion strains, locus YKR001C, strain vps1, hits give low values 1.02 | S. cerevisiae deletion strains, locus YKR026C, strain gcn3, hits give low values 0.989 | S. cerevisiae deletion strains, locus YKR091W, strain srl3, hits give low values 0.995 | S. cerevisiae deletion strains, locus YLL001W, strain dnm1, hits give low values 1 | S. cerevisiae deletion strains, locus YLL026W, hits give low values 0.997 | S. cerevisiae deletion strains, locus YLL041C, strain sdh2, hits give low values 1 | S. cerevisiae deletion strains, locus YLR027C, strain aat2, hits give low values 0.992 | S. cerevisiae deletion strains, locus YLR039C, strain RIC1, hits give low values 1 | S. cerevisiae deletion strains, locus YLR058C, strain SHM2, hits give low values 1 | S. cerevisiae deletion strains, locus YLR102C, strain apc9, hits give low values 1.02 | S. cerevisiae deletion strains, locus YLR113W, strain HOG1, hits give low values 0.941 | S. cerevisiae deletion strains, locus YLR221C, strain rsa3, hits give low values 0.987 | S. cerevisiae deletion strains, locus YLR258W, strain gsy2, hits give low values 0.998 | S. cerevisiae deletion strains, locus YLR262C, strain YPT6 (second series), hits give low values 1.02 | S. cerevisiae deletion strains, locus YLR262C, strain YPT6, hits give low values 1.04 | S. cerevisiae deletion strains, locus YLR268W, strain sec22, hits give low values 1.01 | S. cerevisiae deletion strains, locus YLR320W, strain mms22, hits give low values 0.993 | S. cerevisiae deletion strains, locus YLR330W, strain CHS5, hits give low values 1 | S. cerevisiae deletion strains, locus YLR342W, strain FKS1 (second series), hits give low values 0.999 | S. cerevisiae deletion strains, locus YLR342W, strain FKS1, hits give low values 0.992 | S. cerevisiae deletion strains, locus YLR357W, strain rsc2, hits give low values 0.94 | S. cerevisiae deletion strains, locus YLR370C, strain arc18, hits give low values 0.989 | S. cerevisiae deletion strains, locus YLR371W, strain rom2, hits give low values 1.02 | S. cerevisiae deletion strains, locus YLR384C, strain iki3, hits give low values 0.991 | S. cerevisiae deletion strains, locus YLR418C, strain cdc73, hits give low values 1.04 | S. cerevisiae deletion strains, locus YML016C, strain PPZ1, hits give low values 1.01 | S. cerevisiae deletion strains, locus YML032C, strain rad52, hits give low values 1.04 | S. cerevisiae deletion strains, locus YML120C, strain ndi1, hits give low values 1.02 | S. cerevisiae deletion strains, locus YML124C, strain tub3, hits give low values 1.02 | S. cerevisiae deletion strains, locus YMR058W, strain fet3, hits give low values 0.998 | S. cerevisiae deletion strains, locus YMR078C, strain ctf18, hits give low values 1.02 | S. cerevisiae deletion strains, locus YMR125W, strain sto1, hits give low values 0.989 | S. cerevisiae deletion strains, locus YMR129W, hits give low values 1 | S. cerevisiae deletion strains, locus YMR205C, strain PFK2, hits give low values 1.02 | S. cerevisiae deletion strains, locus YMR223W, strain ubp8, hits give low values 1.02 | S. cerevisiae deletion strains, locus YMR231W, strain pep5, hits give low values 0.998 | S. cerevisiae deletion strains, locus YMR263W, strain SAP30, hits give low values 0.999 | S. cerevisiae deletion strains, locus YMR307W, strain GAS1, hits give low values 1.07 | S. cerevisiae deletion strains, locus YNL067W, strain RPL9B, hits give low values 1 | S. cerevisiae deletion strains, locus YNL071W, strain lat1, hits give low values 1 | S. cerevisiae deletion strains, locus YNL128W, strain TEP1, hits give low values 1.02 | S. cerevisiae deletion strains, locus YNL153C, strain GIM3, hits give low values 0.997 | S. cerevisiae deletion strains, locus YNL183C, strain NPR1, hits give low values 0.934 | S. cerevisiae deletion strains, locus YNL209W, strain ssb2, hits give low values 1 | S. cerevisiae deletion strains, locus YNL233W, strain BNI4, hits give low values 0.993 | S. cerevisiae deletion strains, locus YNL248C, strain rpa49, hits give low values 0.986 | S. cerevisiae deletion strains, locus YNL250W, strain rad50, hits give low values 1.02 | S. cerevisiae deletion strains, locus YNL271C, strain bni1, hits give low values 1.04 | S. cerevisiae deletion strains, locus YNL298W, strain CLA4, hits give low values 1.05 | S. cerevisiae deletion strains, locus YNL307C, strain MCK1, hits give low values 1.03 | S. cerevisiae deletion strains, locus YNL322C, strain KRE1 (second series), hits give low values 1 | S. cerevisiae deletion strains, locus YNR049C, strain mso1, hits give low values 0.988 | S. cerevisiae deletion strains, locus YNR052C, strain pop2, hits give low values 1.03 | S. cerevisiae deletion strains, locus YOL006C, strain TOP1, hits give low values 1.02 | S. cerevisiae deletion strains, locus YOL012C, strain htz1 0.769 | S. cerevisiae deletion strains, locus YOL147C, strain pex11, hits give low values 1.02 | S. cerevisiae deletion strains, locus YOR001W, strain rrp6, hits give low values 0.973 | S. cerevisiae deletion strains, locus YOR061W, strain CKA2, hits give low values 1.01 | S. cerevisiae deletion strains, locus YOR069W, strain VPS5, hits give low values 0.993 | S. cerevisiae deletion strains, locus YOR070C, strain gyp1, hits give low values 0.985 | S. cerevisiae deletion strains, locus YOR080W, strain dia2, hits give low values 1 | S. cerevisiae deletion strains, locus YOR083W, strain WHI5, hits give low values 1.01 | S. cerevisiae deletion strains, locus YOR106W, strain vam3, hits give low values 1.02 | S. cerevisiae deletion strains, locus YOR136W, strain idh2, hits give low values 1.03 | S. cerevisiae deletion strains, locus YOR144C, strain elg1, hits give low values 1.01 | S. cerevisiae deletion strains, locus YOR184W, strain ser1, hits give low values 1.02 | S. cerevisiae deletion strains, locus YOR231W, strain MKK1, hits give low values 0.983 | S. cerevisiae deletion strains, locus YOR265W, strain rbl2, hits give low values 1.01 | S. cerevisiae deletion strains, locus YOR270C, strain vph1, hits give low values 1.01 | S. cerevisiae deletion strains, locus YOR290C, strain snf2, hits give low values 1.01 | S. cerevisiae deletion strains, locus YOR316C, strain cot1, hits give low values 1.02 | S. cerevisiae deletion strains, locus YPL051W, strain arl3, hits give low values 0.983 | S. cerevisiae deletion strains, locus YPL055C, strain LGE1, hits give low values 1.02 | S. cerevisiae deletion strains, locus YPL078C, strain atp4, hits give low values 1.01 | S. cerevisiae deletion strains, locus YPL106C, strain sse1, hits give low values 1.01 | S. cerevisiae deletion strains, locus YPL240C, strain hsp82, hits give low values 0.995 | S. cerevisiae deletion strains, locus YPL241C, strain CIN2, hits give low values 1 | S. cerevisiae deletion strains, locus YPL256C, strain CLN2, hits give low values 0.999 | S. cerevisiae deletion strains, locus YPR119W, strain clb2, hits give low values 1.02 | S. cerevisiae deletion strains, locus YPR141C, strain kar3, hits give low values 1.01 | S. cerevisiae deletion strains, locus YPR163C, strain tif3, hits give low values 1.04 | S. cerevisiae deletion strains, locus YPR167C, strain met16, hits give low values 1.02 | S. cerevisiae deletion strains, strain wtn01, hits give low values 1.01 | S. cerevisiae strains, strain wild type, hits give low values 1
